In PubChem BioAssay:
A number with no mark means an inactive call. For some assays here: Entries with a potency or affinity are not part of this list. Calls of active or inactive are those of the source. Unless noted, how the calls were made is not given here.

Experiments:
[1] = antimalarial activity against Dd2 strain (AID 2302;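 active means growth inhibition above 50% at the single 2 µM test dose, taken to imply half-maximal potency below 2 µM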;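 further: 0% = DMSO untreated growth and 100% = chloroquine plus artemisinin killed control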); conditions: P. falciparum Dd2 in RBCs, LDH growth readout, 72 h; at 2 µM; active compounds read high
[2] = human hepatoma cell viability loss – ATP luminescence, cytotoxicity control for P. falciparum antimalarial project, primary screen (AID 2303;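 active means inhibition above 50%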;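 further: 0% = DMSO wells and 100% = digitonin-killed cells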); conditions: HepG2 viability, 24-48 h, at 10 µM, active compounds read high
[3] = biological target: L-lactate dehydrogenase (Plasmodium falciparum (isolate CDC / Honduras)) (UniProt Q27743); experiment: PfLDH activity inhibition – cell lysate, 3D7 strain, counter-screen for P. falciparum growth inhibition project (AID 2304);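 further: 0% = vehicle and 100% = reference inhibitor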; conditions: P. falciparum 3D7 crude extract, LDH APAD/NBT absorbance; at 2 µM; active compounds read high
L-lactate dehydrogenase (Plasmodium falciparum (isolate CDC / Honduras)), sequence (Q27743 whole entry, looked up): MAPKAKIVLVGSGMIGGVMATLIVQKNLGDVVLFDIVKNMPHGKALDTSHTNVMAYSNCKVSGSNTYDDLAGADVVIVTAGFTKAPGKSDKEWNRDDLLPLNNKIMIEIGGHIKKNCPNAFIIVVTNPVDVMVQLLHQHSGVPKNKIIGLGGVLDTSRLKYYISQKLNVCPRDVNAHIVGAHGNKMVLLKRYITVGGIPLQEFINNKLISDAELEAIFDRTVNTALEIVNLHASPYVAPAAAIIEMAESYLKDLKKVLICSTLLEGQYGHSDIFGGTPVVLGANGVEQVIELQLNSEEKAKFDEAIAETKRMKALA

[4] = inhibition of 3D7 malaria parasite growth – strain 3D7 (AID 2306);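 further: 0% = DMSO wells and 100% = chloroquine plus artemisinin control wells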; conditions: P. falciparum 3D7 erythrocytic growth, LDH absorbance, 72 h; at 2 µM; active compounds read high
[5] = biological target: Calcium-dependent protein kinase 1 (Plasmodium falciparum (isolate 3D7)) (UniProt P62344); experiment: PfCDPK1 kinase inhibitors, biochemical, TCAMS library (AID 1159585; cut-off not given, nearly all actives have IC50 up to about 0.98 µM;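 further: inhibitors leave more ATP so luminescence rises with inhibition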); conditions: recombinant PfCDPK1, Kinase-Glo ATP depletion luminescence
Calcium-dependent protein kinase 1 (Plasmodium falciparum (isolate 3D7)), sequence (P62344 whole entry, looked up): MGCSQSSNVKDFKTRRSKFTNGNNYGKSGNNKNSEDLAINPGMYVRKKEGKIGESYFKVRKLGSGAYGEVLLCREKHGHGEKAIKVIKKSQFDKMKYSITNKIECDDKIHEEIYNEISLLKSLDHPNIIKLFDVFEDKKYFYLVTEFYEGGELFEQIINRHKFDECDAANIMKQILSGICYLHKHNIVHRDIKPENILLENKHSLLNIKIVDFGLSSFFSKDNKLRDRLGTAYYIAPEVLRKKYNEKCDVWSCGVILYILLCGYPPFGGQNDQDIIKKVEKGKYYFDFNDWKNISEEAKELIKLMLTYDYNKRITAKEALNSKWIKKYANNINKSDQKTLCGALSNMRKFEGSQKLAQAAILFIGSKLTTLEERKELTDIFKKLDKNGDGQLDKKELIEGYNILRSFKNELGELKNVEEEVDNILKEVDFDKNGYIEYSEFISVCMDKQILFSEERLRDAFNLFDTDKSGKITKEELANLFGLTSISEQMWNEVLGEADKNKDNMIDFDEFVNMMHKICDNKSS

[6] = biological target: Plasmodium falciparum protein kinase 6 (PK6, PF3D7_1337100) (UniProt Q8IDW1); experiment: PfPK6 kinase inhibitors, biochemical, TCAMS library (AID 1159586); conditions: recombinant PfPK6, Kinase-Glo ATP depletion luminescence
Plasmodium falciparum protein kinase 6 (PK6, PF3D7_1337100), sequence (Q8IDW1 1-305): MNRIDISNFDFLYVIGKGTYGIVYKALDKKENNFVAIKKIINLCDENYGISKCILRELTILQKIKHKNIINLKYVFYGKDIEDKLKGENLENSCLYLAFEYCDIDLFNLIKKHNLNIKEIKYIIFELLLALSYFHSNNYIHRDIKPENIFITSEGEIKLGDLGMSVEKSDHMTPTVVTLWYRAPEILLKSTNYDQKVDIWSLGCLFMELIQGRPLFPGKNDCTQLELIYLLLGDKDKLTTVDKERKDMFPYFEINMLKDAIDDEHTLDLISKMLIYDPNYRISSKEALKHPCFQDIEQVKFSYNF

[7] = biological target: Protein kinase 7 (PK7), Plasmodium falciparum 3D7 (PF3D7_0213400) (UniProt Q7YTF7); experiment: inhibition of Plasmodium PK7 catalytic activity – biochemical, TCAMS antimalarial set, Kinase-Glo luminescence (AID 1159587); conditions: recombinant PfPK7, Kinase-Glo ATP depletion luminescence
Protein kinase 7 (PK7), Plasmodium falciparum 3D7 (PF3D7_0213400), sequence (Q7YTF7 1-343): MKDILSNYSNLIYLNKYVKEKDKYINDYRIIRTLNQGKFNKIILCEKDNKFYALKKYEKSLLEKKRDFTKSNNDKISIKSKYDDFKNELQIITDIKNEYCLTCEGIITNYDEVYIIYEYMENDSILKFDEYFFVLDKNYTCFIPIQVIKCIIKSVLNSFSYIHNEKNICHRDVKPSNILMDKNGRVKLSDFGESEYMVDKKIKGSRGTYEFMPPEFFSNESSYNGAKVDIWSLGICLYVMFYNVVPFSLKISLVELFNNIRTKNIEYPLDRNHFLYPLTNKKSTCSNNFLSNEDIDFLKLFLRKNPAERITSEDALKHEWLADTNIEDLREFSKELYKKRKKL

[8] = biological target: Calcium-dependent protein kinase 4 (Plasmodium falciparum (isolate 3D7)) (UniProt Q8IBS5); experiment: PfCDPK4 kinase inhibitors, biochemical, TCAMS library (AID 1159588; cut-off not given, nearly all actives have IC50 up to about 0.91 µM); conditions: recombinant PfCDPK4, Kinase-Glo ATP depletion luminescence
Calcium-dependent protein kinase 4 (Plasmodium falciparum (isolate 3D7)), sequence (Q8IBS5 whole entry, looked up): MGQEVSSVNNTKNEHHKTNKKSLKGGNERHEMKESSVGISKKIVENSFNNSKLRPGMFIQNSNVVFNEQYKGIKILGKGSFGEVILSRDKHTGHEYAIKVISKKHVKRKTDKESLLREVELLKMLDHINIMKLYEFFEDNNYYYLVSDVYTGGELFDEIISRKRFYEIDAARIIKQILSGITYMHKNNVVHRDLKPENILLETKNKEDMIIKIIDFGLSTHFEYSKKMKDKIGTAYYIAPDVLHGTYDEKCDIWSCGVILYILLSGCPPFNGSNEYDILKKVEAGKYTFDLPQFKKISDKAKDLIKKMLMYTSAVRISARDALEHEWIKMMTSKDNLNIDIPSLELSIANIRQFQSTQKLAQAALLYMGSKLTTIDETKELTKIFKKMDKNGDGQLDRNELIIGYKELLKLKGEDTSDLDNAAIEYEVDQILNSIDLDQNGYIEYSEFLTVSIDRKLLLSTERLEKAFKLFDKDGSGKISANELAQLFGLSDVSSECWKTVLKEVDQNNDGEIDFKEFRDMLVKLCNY

Row | SMILES | growth inhibition [1] | inhibition [2] | inhibition [3] | growth inhibition [4] | outcome [5] | outcome [6] | outcome [7] | outcome [8]
1 | COc1ccc2c(NN=Cc3cccnc3)cc(C)nc2c1 | 12% | -4% | -2% | 85% (active) | inactive | inactive | inactive | inactive
2 | COc1ccc(CN2CCC(N3CC(c4ccccc4)(c4ccccc4)OCC3=O)C2)c(O)c1 (stereo not given) | 27% | 10% | 3% | 96% (active) | inactive | inactive | inactive | inactive
3 | CCCOc1ccc(C(F)(F)F)cc1NC(=O)c1nc2nc(C)cc(C)n2n1 | 88% (active) | 7% | -4% | 90% (active) | inactive | inactive | inactive | inactive
4 | c1ccc2[nH]c(CN(Cc3nc4ccccc4[nH]3)Cc3nc4ccccc4[nH]3)nc2c1 | 86% (active) | 39% | -2% | 81% (active) | inactive | inactive | inactive | inactive
5 | CCOc1cccc(C(=O)Nc2ccc(-c3nc4ccccc4[nH]3)cc2)c1 | 30% | 40% | -1% | 96% (active) | inactive | inactive | inactive | inactive
6 | CC(=O)Nc1ccc(C(=O)Nc2ccc(-c3csc(-c4nc5ccccc5[nH]4)c3)cc2)cn1 | -2% | 11% | -3% | 93% (active) | inactive | inactive | inactive | inactive
7 | NC(=O)COc1c(C2CCN(CCN3CCC(CNC(=O)c4ccc(-c5ccc(C(F)(F)F)cc5)cc4)CC3)CC2)ccc2c1CCCC2 | 68% (active) | 32% | -1% | 87% (active) | inactive | inactive | inactive | inactive
8 | CC(C)N1CCC(Oc2ccc(CN3CCN(C(c4ccccc4)c4ccc(Cl)cc4)CC3)cc2)CC1 (stereo not given) | 46% | 44% | 4% | 97% (active) | inactive | inactive | inactive | inactive
9 | CC(=O)Nc1cccc(CN(Cc2ccc(-c3ccc(CNCc4cccnc4)cn3)cc2)C(=O)Cc2cccnc2)c1 | 65% (active) | -3% | -10% | 97% (active) | inactive | inactive | inactive | inactive
10 | CCCC(C(=O)OCCNC)(c1ccccc1)c1ccccc1 | 96% (active) | 7% | 7% | 98% (active) | inactive | inactive | inactive | inactive
11 | COc1cc(Cc2cnc(N)nc2N)ccc1OCc1ccc(-c2ccccc2C#N)cc1 | 3% | 32% | 6% | 93% (active) | inactive | inactive | inactive | inactive
12 | COc1ccccc1-n1c(SCC(=O)c2ccc3c(c2)CC(=O)N3C)nnc1-c1cccs1 | 55% (active) | 7% | -3% | 95% (active) | inactive | inactive | inactive | inactive
13 | CN(C)CCNC(=O)[C@H](Cc1ccccc1)NC(=O)c1ccc(O)c(-c2ccc(Cl)c(Cl)c2)c1 | 0% | -1% | -6% | 98% (active) | inactive | inactive | inactive | inactive
14 | O=S(=O)(NC1CCN(c2ccnc3cc(Cl)ccc23)C1)c1ccc(C(F)(F)F)cc1 (stereo not given) | 98% (active) | 20% | 2% | 100% (active) | inactive | inactive | inactive | inactive
15 | O=C(CCc1cnc[nH]1)Nc1cccc(-c2ccc(-c3nc4ccc(F)cc4[nH]3)s2)c1 | 69% (active) | 17% | -3% | 101% (active) | inactive | inactive | inactive | inactive
16 | c1cncc(-c2cccc(CNc3nccc(Nc4ccc(OCCN5CCOCC5)cc4)n3)c2)c1 | 27% | 1% | -2% | 93% (active) | inactive | inactive | inactive | inactive
17 | CC1Cc2ccccc2N1S(=O)(=O)c1cc(OCC(F)(F)F)ccc1OCC(F)(F)F (stereo not given) | 95% (active) | 10% | 0% | 96% (active) | inactive | inactive | inactive | inactive
18 | CCCCCN1CCC(CNS(=O)(=O)c2ccc(C(=O)Nc3cccc(C(F)(F)F)c3)cc2)CC1 | 13% | 13% | -7% | 98% (active) | inactive | inactive | inactive | inactive
19 | Cc1nc2nc(N)nc(N)c2c(C)c1Cc1ccc(Cl)cc1 | 22% | 62% (active) | 0% | 94% (active) | inactive | inactive | inactive | inactive
20 | Nc1nc2c(c(=O)[nH]1)CN(S(=O)(=O)c1ccc(C(=O)N[C@@H](CCC(=O)O)C(=O)O)cc1)CC2 | 96% (active) | 49% | 6% | 95% (active) | inactive | inactive | inactive | inactive

Row | SMILES | growth inhibition [1] | inhibition [2] | inhibition [3] | growth inhibition [4] | outcome [5] | outcome [6] | outcome [7] | outcome [8]
21 | Cc1cccc2[nH]c(-c3ccc(-c4cccc(CNCC5CCCO5)c4)s3)nc12 (stereo not given) | 11% | 26% | -8% | 93% (active) | inactive | inactive | inactive | inactive
22 | CCCC(C)Nc1nc(C)cc(N[C@@H](Cc2ccccc2)C(=O)NCCOc2ccccc2)n1 (stereo not given in full) | 68% (active) | 10% | -1% | 101% (active) | inactive | inactive | inactive | inactive
23 | Cc1ccc2[nH]c3ccccc3c(=O)c2c1 | 74% (active) | -4% | -1% | 93% (active) | inactive | inactive | inactive | inactive
24 | Cc1cc(N2Cc3ccccc3C2)nc(Nc2ccc(S(=O)(=O)N3CCOCC3)cc2)n1 | 85% (active) | 13% | 0% | 101% (active) | inactive | inactive | inactive | inactive
25 | N#Cc1ccc2c(c1)CN(C1CCC(NC(=O)c3cc(-c4ccc(Cl)cc4)cs3)CC1)CCC2 (stereo not given) | 99% (active) | 36% | 0% | 101% (active) | inactive | inactive | inactive | inactive
26 | FC(F)(F)c1ccc2nc(-c3ccc(-c4cccc(CNCC5CCCO5)c4)cc3)[nH]c2c1 (stereo not given) | 100% (active) | 36% | -5% | 101% (active) | inactive | inactive | inactive | inactive
27 | Fc1ccc2nc(-c3ccc(-c4ccc(CNCCN5CCNCC5)cc4)cc3)[nH]c2c1 | 70% (active) | 94% (active) | -3% | 96% (active) | inactive | inactive | inactive | inactive
28 | CN1CCCc2ccc(NC(=O)c3cc(-c4ccc(Cl)cc4)cs3)cc2C1 | 40% | 35% | -2% | 94% (active) | inactive | inactive | inactive | inactive
29 | CNC(=O)c1cnc(Nc2ccc(N3CCN(C)CC3)c(C)c2)nc1NC | 38% | 19% | -1% | 97% (active) | inactive | inactive | inactive | inactive
30 | CCCN(CCC)C(=O)c1cc(C(=O)N[C@@H](Cc2ccccc2)[C@H](O)CNC(C)(C)c2cccc(C(F)(F)F)c2)cc(N2CCCCS2(=O)=O)c1 | 98% (active) | 19% | -4% | 99% (active) | inactive | inactive | inactive | inactive
31 | O=C(NCCCCN1CCN(c2ccc3c(c2)CCC3)CC1)c1ccc(NC(=O)c2ccc(Cl)cc2)cc1 | 35% | 38% | 2% | 98% (active) | inactive | inactive | inactive | inactive
32 | Cc1ccc(NC(=O)c2ccc(CN3CCCN(Cc4cccc(Cl)c4)CC3)cc2)cc1C | 18% | 41% | 2% | 84% (active) | inactive | inactive | inactive | inactive
33 | N#Cc1ccc(CN2CCC(Oc3ccc(NC(=O)c4ccco4)cc3Cl)C2)cc1 (stereo not given) | 95% (active) | 13% | -2% | 95% (active) | inactive | inactive | inactive | inactive
34 | CC(C)C1=C[C@H]2C[C@]3(C4OCCO4)[C@@H]4CC[C@@H](C)[C@H]4C[C@@]2(COCc2cccc(C#N)c2)[C@]13C(=O)OC(c1ccccc1)c1ccccc1 | 92% (active) | -5% | 8% | 88% (active) | inactive | inactive | inactive | inactive
35 | CC(C)CNCc1ccc(-c2ccc(CN(CCCN3CCN(C)CC3)C(=O)/C=C/c3ccccc3)cc2)cc1 | 93% (active) | 57% (active) | 3% | 99% (active) | inactive | inactive | inactive | inactive
36 | OC(CNc1ccnc(Nc2cccc(Cl)c2)n1)c1ccc(C(F)(F)F)cc1 (stereo not given) | 61% (active) | 13% | 5% | 101% (active) | inactive | inactive | inactive | inactive
37 | OCCNc1nc(Nc2ccc(F)cc2)nc2ccccc12 | 73% (active) | 10% | 3% | 94% (active) | inactive | inactive | inactive | inactive
38 | CC(C)Sc1nc(-c2ccccc2)nc2c1COC(C)(C)C2 | 41% | 2% | -4% | 98% (active) | inactive | inactive | inactive | inactive
39 | O=C(/C=C/c1ccc(Cl)c(Cl)c1)NCCCCCN1CCC(NC(=O)Nc2ccc(F)c(Cl)c2)CC1 | 11% | 98% (active) | 5% | 100% (active) | inactive | inactive | inactive | inactive
40 | CN1CCC(N2CCN(Cc3ccc(-c4ccc(-c5nc6ccccc6[nH]5)s4)cc3)CC2)CC1 | 100% (active) | 62% (active) | -3% | 101% (active) | inactive | inactive | inactive | inactive
